Neddyl block: blocks human cullin neddylation; P61081+Q13564; TR-FRET cullin neddylation, biochemical; inhibition, % at 25 µM; 0.58% of 360,000 active; in the data active = inhibition above about 36%
Target sequence (P61081 whole entry, looked up): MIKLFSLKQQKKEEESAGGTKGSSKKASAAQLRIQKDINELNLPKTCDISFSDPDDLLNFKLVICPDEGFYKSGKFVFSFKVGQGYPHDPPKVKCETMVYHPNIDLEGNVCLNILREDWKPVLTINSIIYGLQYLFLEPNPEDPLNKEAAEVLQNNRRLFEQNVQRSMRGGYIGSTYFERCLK
Target sequence (Q13564 whole entry, looked up): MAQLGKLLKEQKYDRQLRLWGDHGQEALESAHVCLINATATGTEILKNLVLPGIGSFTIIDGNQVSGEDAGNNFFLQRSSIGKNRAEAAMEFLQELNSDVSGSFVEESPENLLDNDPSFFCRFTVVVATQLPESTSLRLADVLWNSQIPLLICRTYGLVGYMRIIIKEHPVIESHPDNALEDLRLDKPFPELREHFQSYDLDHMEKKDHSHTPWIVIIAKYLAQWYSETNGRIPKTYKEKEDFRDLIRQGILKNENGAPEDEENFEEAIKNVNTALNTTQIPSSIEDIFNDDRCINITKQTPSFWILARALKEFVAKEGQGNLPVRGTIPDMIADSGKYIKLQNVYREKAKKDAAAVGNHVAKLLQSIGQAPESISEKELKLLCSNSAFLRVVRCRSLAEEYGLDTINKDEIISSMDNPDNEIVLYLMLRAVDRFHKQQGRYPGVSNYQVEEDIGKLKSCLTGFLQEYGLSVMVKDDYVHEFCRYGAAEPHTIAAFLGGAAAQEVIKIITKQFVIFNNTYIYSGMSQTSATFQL
GC-B act: GC-B (human) receptor activation; P20594; HEK293-GC-B cells, CNP EC30, cGMP TR-FRET; 0% at EC30 CNP, 100% saturating CNP; activation, % at 10 µM; 0.11% of 370,000 active; AID 1920062;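 active = activation at 10 µM reaching about 35% in either raw or pattern-adjusted values, limit read from the data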
NPR1 activator: GC-A (human) enzyme activation; activation, % at 10 µM; 0.14% of 370,000 active; AID 1671463; HEK293 GC-A cells, cGMP TR-FRET, EC30 ANP; 0% at EC30 ANP, 100% saturating ANP; in the data active = activation above about 40%
NadD block: blocks S. aureus nicotinate mononucleotide adenylyltransferase. 0.78% of 360,000 active. purified NadD enzyme, colorimetric absorbance read-out. inhibition, % at 20 µM; in the data active = inhibition above about 26%
NadD conf: confirmation of Staphylococcus aureus NadD inhibitors; inhibition, % at 20 µM; shares compounds with NadD block; 13% of 2,000 active; purified S. aureus NadD, colorimetric enzyme assay; in the data active = inhibition mostly above about 42%, no sharp cut-off; inactive = mostly below about 42%
Of the large screens only hits and unclear results are named; the others gave an inactive call (follow-up assays come after a bar, where shown). The list is not random: actives were taken first. Their share in the collection is about 1.5%.

Nc1nonc1-n1nnc(C(=O)N/N=C/C=C/c2ccccc2)c1CSC1=NCCS1	NadD block 32 | NadD conf inactive
O=[N+]([O-])c1cc(CN2CCN(c3cccc(C(F)(F)F)c3)CC2)c2cccnc2c1O	none (no result: Neddyl block, NadD block)
Cc1cc(C)n2c(SCC(O)=C(C#N)c3nc4ccccc4[nH]3)nnc2n1	none
Cc1c(Nc2nc3ccccc3nc2NS(=O)(=O)c2cccc(Cl)c2)c(=O)n(-c2ccccc2)n1C	none
CCC(C)n1nnc2c(=O)oc3ccccc3c21 (configuration not stated)	none
NCCCC(C(=O)O)N(C(=O)OCc1ccccc1)C(=O)OCc1ccccc1 (configuration not stated)	none (no result: Neddyl block, NadD block)
CCC(=O)NC(c1cccs1)c1cc([N+](=O)[O-])c2cccnc2c1OC (configuration not stated)	NadD block 32 | NadD conf inactive
C=CCN1C(=O)[C@H](CC(=O)N2CCN(C(=O)c3ccco3)CC2)[C@@]2(C(=O)OCC)CCCC=C12	none (no result: Neddyl block, NadD block)
O=C(c1cnn2c(C(F)(F)F)cc(-c3ccc(Br)cc3)nc12)N1CCOCC1	none
N=c1c(S(=O)(=O)c2ccc(Cl)cc2)cc2c(=O)n3ccccc3nc2n1Cc1ccco1	NadD block 43 (not shown: Neddyl block) | NadD conf inactive
O=C(CSC(=S)N1CCN(c2ccccc2)CC1)Nc1nc(-c2ccccc2)c(-c2ccccc2)o1	NadD block 35.2 | NadD conf inactive
Cc1ccc(Nc2nc(-c3sc(NC(=O)c4ccco4)nc3C)cs2)cc1	NadD block 33.0 | NadD conf inactive
O=C(CCN1C(=O)S/C(=C\c2ccccc2)C1=O)Nc1ccc(O)cc1C(=O)O	none
CC1(C)Cc2c(C#N)c(N3CCN(C(=O)c4ccccc4Cl)CC3)nc(-c3ccco3)c2CS1	NadD block 34.3 | NadD conf inactive
Cc1ccc(Cn2c(N)c(S(=O)(=O)c3cccs3)c3nc4ccccc4nc32)cc1	NadD block 31.9 | NadD conf inactive
Cc1cc2oc(=O)cc(CN3CCc4ccccc43)c2cc1Cl	NadD block 32 | NadD conf inactive
CC1=C(C(=O)OC(C)C)C(c2ccc(Cl)cc2)n2c(sc(=Cc3ccc(OCC(=O)O)cc3)c2=O)=N1 (configuration not stated)	NadD block 30 | NadD conf inactive
Cc1ccc(NC(=O)C2CC3CCC2C3)cc1 (configuration not stated)	none (no result: Neddyl block, NadD block)
C=CCSc1nc(N)c2c3c(sc2n1)CN(C)CC3	none
C[C@@H]1CN([C@H](C)CO)C(=O)c2cc(NC(=O)Nc3ccccc3)ccc2O[C@@H](C)CCCCO[C@H]1CN(C)S(C)(=O)=O	none (no result: Neddyl block, NadD block)
CCOc1ccccc1Nc1nc(-c2sc(NC(=O)c3ccco3)nc2C)cs1	NadD block 30.9 | NadD conf inactive
C[C@H](CO)N1C[C@H](C)[C@H](CN(C)C(=O)Nc2cccc3ccccc23)Oc2ncc(Br)cc2C1=O	none (no result: Neddyl block, NadD block)
COC(=O)[C@]12C[C@H](CC(=O)NCc3cccc4ccccc34)C(=O)N(Cc3ccco3)C1=C[C@H](C(C)(C)C)O[C@@H]2C	none (no result: Neddyl block, NadD block)
O=c1[nH]cnc2nn(C3OC(CO)C(O)C3O)nc12 (configuration not stated)	none (no result: Neddyl block, NadD block)
O=C(CSc1nnc(-c2cccnc2)n1Cc1ccco1)Nc1ccc(Cl)c(Cl)c1	none (no result: Neddyl block, NadD block)
O=C1CCCC2=C1C1(CCCC1)N=C(Nc1nc3cc(-c4ccccc4)ccc3o1)N2	NadD block 40 (not shown: Neddyl block) | NadD conf inactive
Clc1ccc(-c2ccc(/C=N/Nc3nncc(-c4ccccc4)n3)o2)cc1	NadD block 37.9 | NadD conf inactive
Clc1ccc([C@H]2OC[C@@]3(CNCCc4c[nH]c5ccccc45)CS[C@H](c4ccc(Cl)cc4)N23)cc1	none (no result: Neddyl block, NadD block)
COc1ccc(-c2csc(NC(=S)NC(=O)c3ccccc3)n2)cc1Br	none
Clc1ccccc1-c1ccc(/C=N/Nc2nncc(-c3ccccc3)n2)o1	NadD block 32.3 | NadD conf inactive
Cc1ccc(F)c(C2C3C=CCC(c4cccc(-c5ccc(N(C)C)cc5)c4)C3C(=O)N2Cc2ccccc2)c1 (configuration not stated)	NadD block 43.1 | NadD conf inactive
O=C(c1cc2sccc2n1Cc1ccccc1)N1CCN(c2nc3ccccc3s2)CC1	NadD block 34 | NadD conf inactive
CCOc1cc(/C=C(\CC(=O)O)c2nc3ccccc3s2)ccc1OCC(=O)Nc1cccc(C(F)(F)F)c1	NadD block 37 | NadD conf inactive
NNC(=O)c1cc(-c2cccs2)nc2ccccc12	none (not shown: Neddyl block)
CCCC(=O)N1CCC[C@]2(CC[C@@H](CCC(C)=O)O2)C1	none (no result: Neddyl block, NadD block)
CCCC[C@H]1C2CC(OC(=O)Nc3ccccc3C(F)(F)F)C(C2)[C@H]2CCCCN21 (some centres not stated)	none (no result: Neddyl block, NadD block)
Cc1cccn2c(=O)c3cc(C(N)=S)c(=N)n(CCCOC(C)C)c3nc12	NadD block 52 (not shown: Neddyl block) | NadD conf inactive
NC(=O)CSc1nc2scc(-c3ccco3)c2c(=O)n1-c1ccccc1	none
Nc1nnc(COc2ccc(Br)cc2Br)s1	NPR1 activator 58
O=C(NCCS(=O)(=O)N1CCN(c2ccccc2F)CC1)c1ccc(F)c(F)c1	GC-B act 64
CC(C)[C@H](NC(=O)c1ccc(Cl)c(Cl)c1)C(=O)N1CCC[C@H]1C(=O)NCCc1ccccc1Cl	none (no result: Neddyl block, NadD block)
COc1ccc(-n2c(COc3ccc(C)cc3)nnc2SCC(=O)c2ccc(-c3ccccc3)cc2)cc1	none (no result: Neddyl block, NadD block)
C=C(C)C1CC=C(C)/C(=N\NC(=O)CNc2cccc3ccccc23)C1 (configuration not stated)	NadD block 37 | NadD conf inactive
CCc1nnc(NCC(=O)N2CCc3ccccc32)s1	NadD block 45 | NadD conf inactive
Cc1ccc(C(=O)N2CCN(C3c4cccc5cccc(c45)C3NS(=O)(=O)c3ccccc3)CC2)cc1 (configuration not stated)	NadD block 36.5 | NadD conf inactive
CC1CC(NC(=O)c2c(O)nc3sccn3c2=O)CC(C)(C)C1 (configuration not stated)	NadD block 35 | NadD conf inactive
COc1ccccc1Cc1c(-c2ccco2)nc2ccc(Cl)cn12	NadD block 30 | NadD conf inactive
Cc1ccc(-c2ccc(CCC(=O)O)n2CC2CCCO2)cc1 (configuration not stated)	none (not shown: Neddyl block)
NC(=S)NNc1cccc2cccnc12	NadD block 33.8 | NadD conf inactive
O=C(O)c1cccc(NC(=S)NC(NC(=O)c2cccc([N+](=O)[O-])c2)C(Cl)(Cl)Cl)c1 (configuration not stated)	NadD block 64 | NadD conf inactive

Screens: PubChem BioAssay, Sanford-Burnham Center for Chemical Genomics
